DT40 TDP1 no CPT: qHTS for Inhibitors of human tyrosyl-DNA phosphodiesterase 1 (TDP1): qHTS in cells in absence of CPT | DT40 Tdp1-/- hTDP1 cells, no CPT, ATP luminescence, 48 h | Potency, µM (series often up to 46.2 µM), hits mostly inhibitors | hit rate 15% among 420,000; further: nearly all actives have a fitted effect of over 55% in size
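Readout: luminescence from CellTiter-Glo after 30 min in the dark at RT. Cells: DT40 Tdp1-/- with stable hTDP1, 400/well. Exposure: compounds alone, ≥48 hr, 37 °C.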
IL-1B inflam inh: qHTS for Inhibitors of Inflammasome Signaling: IL-1-beta AlphaLISA Primary Screen; THP-1 LPS/ATP IL-1B secretion, AlphaLISA, 16 h; stronger effect = lower value; AID 743279, 2014; activity change, % at 57.5 µM; hit rate 4.7% among 360,000; in the data active means activity change below about -50%; inconclusive means mostly about -30% to -49%
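THP-1 cells pretreated 1 hr with compounds (up to 57.5 uM final), then stimulated with LPS (250 ng/mL final) plus ATP (1.25 mM final); secreted IL-1B measured by AlphaLISA after 16 hr, decreased signal indicating inhibition.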
TDP1 cell CPT: qHTS for Inhibitors of human tyrosyl-DNA phosphodiesterase 1 (TDP1): qHTS in cells in presence of CPT; Potency, µM (series often up to 46.2 µM), usual class: inhibitors; hit rate 12% among 420,000; chicken DT40 Tdp1-/-;hTDP1 cells + 20 nM CPT, ATP luminescence, 48 h; further: nearly all actives have a fitted effect of over 55% in size
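Chicken DT40 Tdp1-/- cells complemented with human TDP1, 400 cells/well, exposed to compounds plus 20 nM camptothecin for at least 48 h at 37 C; viability read as ATP content by CellTiter-Glo luminescence.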
HT1080NT lethal: qHTS for induction of synthetic lethality in tumor cells producing 2HG: qHTS for the HT-1080-NT fibrosarcoma cell line; HT-1080-NT fibrosarcoma viability, CellTiter-Glo ATP luminescence, 48 h; Potency, µM (doses to about 46.1 µM), most hits filed as cytotoxic; hit rate 1.6% among 360,000; AID 686970, 2013;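 further: NT is the 2HG producing partner of a matched IDH1 knockdown line; nearly all actives have a fitted effect of over 55% in size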
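Viability by CellTiter-Glo luminescence after 48 h compound exposure at 37C of HT-1080-NT cells (750/well, RPMI, 5% FBS). % activity scaled between DMSO wells and medium-only wells, then curve-fitted and categorized by curve class.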
HT1080 IDH1KD tx: qHTS for induction of synthetic lethality in tumor cells producing 2HG: qHTS for the HT-1080-IDH1KD cell line; HT-1080 IDH1 knockdown viability, ATP luminescence, 48 h; Potency, µM (titrated, usually from 46.1 µM), actives largely listed as cytotoxic; hit rate 2% among 360,000; AID 686971, 2013
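Assay cells: HT-1080 with IDH1 knockdown, 750 per well, RPMI/5% FBS. Exposure: 48 h at 37 °C following 2 h pre-incubation. Read: CellTiter-Glo luminescence; fitted concentration-response, curve class assigned.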
Numbers stand for hits; 0 = inactive; ? = inconclusive; - = no result shown; [ ] = dose if it differs, or a comment. The list is not random: actives were taken first. Their share in the collection is about 19%. Unless noted, the call rests on the fitted dose curve; in most records, active means well fitted curve in the direction sought with a large enough effect; inconclusive means small, poorly fitted or top-dose-only effect, or another doubt; inactive means no such curve, though single readings can be large; an effect the other way counts as inactive or inconclusive.

SMILES	DT40 TDP1 no CPT	IL-1B inflam inh	TDP1 cell CPT	HT1080NT lethal	HT1080 IDH1KD tx
CCOCCCNC(=O)c1ccc2c(c1)ncn2-c1ccccc1OC	?	0	?	0	0
COc1ccc(C2CC(=O)c3cnn(-c4nc(C)cc(C)n4)c3C2)cc1 (stereo unspecified)	16µM	0	21µM	?	?
Cc1ccc(NC(=O)N2CCN(c3ccccn3)CC2)cc1	0	0	0	0	0
O=C(Nc1ccc(-c2nc3ccccc3[nH]2)cc1)c1ccc2c(c1)OCO2	18µM	0	?	?	?
O=C(CCl)Nc1cccc(Oc2ccccc2)c1	2.9µM	-106	3.3µM	?	?
O=C(Nc1ccc(F)c(F)c1)c1cc(S(=O)(=O)NC2CCCC2)ccc1F	23µM	-	?	-	-
CCOC(=O)COn1c(-c2cccc(Cl)c2)nc2ccc([N+](=O)[O-])cc21	0	0	0	0	0
Cn1c(CCN2CCCCC2)nc2cc(NS(=O)(=O)c3ccccc3)ccc21	?	-50.0	?	0	?
Cc1ccc(NCC(=O)N/N=C/c2cc3ccccc3nc2Cl)cc1	29µM	0	23µM	?	0
COC(=O)c1cccc(NC(=O)c2nn(C)c(=O)c3ccccc23)c1	8.2µM	0	23.1µM	0	0
CSc1ccccc1NC(=O)CSc1nnc(CNC(=O)c2ccccc2F)n1C	0	0	0	0	0
Cc1ccc(-c2c(C#N)c(N)n3c(nc4ccccc43)c2C#N)cc1	16.4µM	0	20.6µM	?	?
CCN(CC)CC(=O)N1CCCC(C(=O)c2ccccc2OC)C1 (stereo unspecified)	0	0	0	0	0
CCc1nc(Nc2ccc(O)cc2)c2oc3ccccc3c2n1	?	-88.9	?	?	?
COc1ccc(/C=N/NC(=O)c2ccc(=O)n(C)c2)cc1OC	0	0	0	0	0
O=C(Cc1ccc(-c2ccccc2)cc1)NNC(=S)NCc1ccco1	16µM	0	?	0	0
CCOc1cc(C)c(-c2onc(C(F)(F)F)c2-c2csc(C)n2)c(O)c1	?	-55	?	?	?
O=C1CCCc2ccccc2N1Cc1cccc(F)c1	12µM	0	15µM	0	0
CN1NC(c2ccccc2)NN(C)C1=O	0	0	18µM	0	0
CCCC(=O)N/C(N)=N/c1nc(C)c2ccccc2n1	16µM	-85	?	0	0
COc1ccc(-c2ccc(=O)n(Cc3c(F)cccc3Cl)n2)cc1	7.3µM	0	15µM	0	0
CC(=O)N1CCN(S(=O)(=O)c2ccc(C)cc2)C1c1ccc(N(C)C)cc1 (stereo unspecified)	?	0	0	0	0
Cc1cccc(C(=O)Nc2ccc(C(=O)OCc3cc(=O)n4c5c(sc4n3)CCCC5)cc2)c1	0	-	0	-	-
CCc1nnc(NC(=O)C23CC4CC(CC(C4)C2)C3)s1	0	0	0	0	0
Cc1ccc(N(CC(=O)NCc2ccco2)C(=O)CNS(=O)(=O)c2ccc(F)cc2)c(C)c1	0	-95	0	0	0
SMILES	DT40 TDP1 no CPT	IL-1B inflam inh	TDP1 cell CPT	HT1080NT lethal	HT1080 IDH1KD tx
Cc1cccc(Cn2ccc(NC(=O)c3ccc4c(c3)OCO4)n2)c1	0	-52	0	0	0
CCCCn1nnnc1C(c1ccccc1)N1CCN(c2cccc(C)c2C)CC1 (stereo unspecified)	16.4µM	0	?	0	0
CCOC(=O)Cc1csc(NC(=O)c2c(O)c3ccccc3n(CC(C)C)c2=O)n1	0	0	0	0	0
CCCN1CCN(CCCNC(=O)c2ccc(CS(=O)c3ccccc3C)o2)CC1 (stereo unspecified)	0	0	0	0	0
CC(C)(C)NC(=O)COC(=O)c1c2c(nc3ccccc13)CCC2	9.2µM	0	?	0	0
COc1ccc(CNC(=O)Nc2nc(C(N)Cc3ccc(C(F)(F)F)cc3)cs2)cc1 (stereo unspecified)	21µM	?	?	?	?
Cc1cc(N2CCC(C(=O)Nc3ccc(F)cc3)CC2)nc(-c2ccccc2)n1	18.4µM	-53.3	0	0	?
CCCCOC(=O)Nc1nnc(Cc2ccc(Cl)cc2)s1	0	0	0	0	0
Cc1cc(C)c2nc(/N=C(\N)NC(=O)Nc3ccccc3)nc(C)c2c1	18µM	0	23µM	0	0
Cc1cccc(C)c1OCC(=O)Nc1ccc(NC(=O)c2ccco2)cc1	21µM	0	26µM	0	0
O=C(Nc1ccc(OC(F)(F)F)cc1)c1ccc2nccnc2c1	?	0	0	0	?
CCn1c(=NC(=O)C2COc3ccccc3O2)sc2c(C)ccc(OC)c21 (stereo unspecified)	12µM	0	21µM	0	0
CCSc1ncc(Cl)c(C(=O)Nc2ccc(S(=O)(=O)Nc3nccc(C)n3)cc2)n1	?	-	0	-	-
CN1CCN(C(=S)Nc2ccc(Cl)cc2)CC1	0	0	0	0	0
COc1ccccc1N1CCN(C(=O)c2cc(-c3ccccc3O)on2)CC1	18.4µM	0	20.6µM	0	0
COC(=O)c1cc(NC(=O)CSC2=NCCS2)cc(C(=O)OC)c1	0	0	0	0	0
O=C(NCc1ccccc1)c1ccc(N2C(=O)C3CCCCC3C2=O)cc1 (stereo unspecified)	0	0	0	0	0
Cc1ccc(-n2nc(C)c3c(C)c(CCC(=O)NC(C)c4ccccc4)c(C)nc32)cc1 (stereo unspecified)	?	0	?	0	0
CC(C)(C)c1cc(C(=O)C[n+]2ccc(C(=O)NCCCO)cc2)cc(C(C)(C)C)c1O	0	0	0	0	0
CCOC(=O)c1cc(-c2ccccc2)sc1NC(=O)c1ccc(OC)c(OC)c1	?	0	13µM	0	0
CC(Oc1ccc2c3c(c(=O)oc2c1)CCCC3)C(=O)NCC(O)c1ccccc1 (stereo unspecified)	?	0	0	0	0
COC(=O)c1ccc(CN2C(=O)NC3(CCC(C)CC3)C2=O)cc1 (stereo unspecified)	0	0	0	0	0
Cc1ccc(OCCCCN2CCC(C)CC2)cc1	0	0	0	0	0

Screening data from PubChem.
